The source of these data is ChEMBL document CHEMBL3988442, “University of Dundee, Small-Polar-MMV Screening Library” (2021).

Common to all, as to parameters: scale not given: direction of the effect not stated beside the values
Experiment [1] concerns the target Protein translocase subunit SecA (Escherichia coli (strain K12)) (UniProt P10408). The experiment in a line: Assay to Identify E. coli SecA ATPase Inhibitors. It counts as functional. As to conditions: 30 µM.
The target in experiment [2] is T1, Ubiquitin-activating enzyme e1, putative (Leishmania donovani (strain BPK282A1)) (UniProt E9BSI1).
T1 sequence (whole entry): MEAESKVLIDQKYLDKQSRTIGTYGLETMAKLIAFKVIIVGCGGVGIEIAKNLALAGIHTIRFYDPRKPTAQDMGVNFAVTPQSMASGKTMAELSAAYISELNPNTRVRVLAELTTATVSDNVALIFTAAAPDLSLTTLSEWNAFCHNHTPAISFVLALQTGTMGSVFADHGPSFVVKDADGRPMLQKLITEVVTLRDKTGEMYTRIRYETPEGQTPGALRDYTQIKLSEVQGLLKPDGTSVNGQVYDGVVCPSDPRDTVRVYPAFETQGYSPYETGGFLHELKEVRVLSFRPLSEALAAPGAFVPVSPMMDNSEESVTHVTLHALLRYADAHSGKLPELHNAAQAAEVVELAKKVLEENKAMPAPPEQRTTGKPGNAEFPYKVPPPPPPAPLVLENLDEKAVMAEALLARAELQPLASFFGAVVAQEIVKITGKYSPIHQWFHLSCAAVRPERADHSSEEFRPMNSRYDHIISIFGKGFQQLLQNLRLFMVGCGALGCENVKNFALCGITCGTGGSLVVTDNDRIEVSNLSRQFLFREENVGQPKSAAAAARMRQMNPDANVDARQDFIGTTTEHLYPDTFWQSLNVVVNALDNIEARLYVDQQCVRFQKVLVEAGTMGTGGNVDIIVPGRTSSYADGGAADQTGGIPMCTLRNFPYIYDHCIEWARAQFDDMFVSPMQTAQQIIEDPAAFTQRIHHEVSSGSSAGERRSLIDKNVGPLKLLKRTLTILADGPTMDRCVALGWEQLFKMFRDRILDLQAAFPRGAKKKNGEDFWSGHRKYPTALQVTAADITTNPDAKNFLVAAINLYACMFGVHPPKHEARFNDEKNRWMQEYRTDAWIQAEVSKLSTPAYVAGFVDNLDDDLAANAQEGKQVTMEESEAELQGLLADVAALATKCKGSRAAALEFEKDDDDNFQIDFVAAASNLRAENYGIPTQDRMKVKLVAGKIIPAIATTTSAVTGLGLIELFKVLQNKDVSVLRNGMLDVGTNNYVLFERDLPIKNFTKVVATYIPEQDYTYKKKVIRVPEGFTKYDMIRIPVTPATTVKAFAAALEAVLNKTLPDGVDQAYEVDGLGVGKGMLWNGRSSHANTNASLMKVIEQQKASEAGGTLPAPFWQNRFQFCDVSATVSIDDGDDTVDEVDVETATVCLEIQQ
The experiment in a line: Leishmania donovani Ubiquitin Activating Enzyme (LdE1). In kind it is functional. The settings on record: 30 µM.

In experiment [3] the target is AMP-activated protein kinase, AMPK (Homo sapiens) (UniProt P54646+O43741+P54619+Q9UGJ0+Q9Y478+Q13131+Q9UGI9). The experiment in a line: AMP-dependent Kinase enzyme assay. An in vitro enzyme assay that detects ADP turnover that is directly proportional to AMPK activity. This uses naive AMPK that is activated during the assay with MK-8722. As to conditions: 30 µM. It counts as functional.

The target in experiment [4] is Sialic acid-binding Ig-like lectin 9 (Homo sapiens) (UniProt Q9Y336). The experiment is described as follows: Hs-Siglec9 ALPHAscreen SOP 20170721. As to conditions: 10 µM.
Sequence of Sialic acid-binding Ig-like lectin 9 (Homo sapiens) (Q9Y336 whole entry): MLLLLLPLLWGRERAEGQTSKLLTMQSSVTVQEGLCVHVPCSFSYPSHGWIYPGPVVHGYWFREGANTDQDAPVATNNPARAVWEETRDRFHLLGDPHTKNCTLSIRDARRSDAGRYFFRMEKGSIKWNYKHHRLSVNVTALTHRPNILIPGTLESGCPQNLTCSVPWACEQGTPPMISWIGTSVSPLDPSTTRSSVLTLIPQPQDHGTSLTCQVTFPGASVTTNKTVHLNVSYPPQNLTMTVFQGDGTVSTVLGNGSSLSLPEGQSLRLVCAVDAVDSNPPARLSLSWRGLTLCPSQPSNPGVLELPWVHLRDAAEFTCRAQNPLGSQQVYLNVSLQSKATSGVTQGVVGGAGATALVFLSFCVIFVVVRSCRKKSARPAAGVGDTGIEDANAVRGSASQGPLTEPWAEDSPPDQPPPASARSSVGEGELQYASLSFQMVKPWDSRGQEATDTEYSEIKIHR
For the next experiment, the system named is Trypanosoma cruzi. The experiment is described as follows: Trypanosoma cruzi phosphomannomutase and mannose-1-phosphate guanylyltransferase assay. It counts as functional. As to conditions: 10 µM.
For experiment [5], the target named is T2, Arginase-2, mitochondrial (Homo sapiens) (UniProt P78540).
T2 sequence (whole entry): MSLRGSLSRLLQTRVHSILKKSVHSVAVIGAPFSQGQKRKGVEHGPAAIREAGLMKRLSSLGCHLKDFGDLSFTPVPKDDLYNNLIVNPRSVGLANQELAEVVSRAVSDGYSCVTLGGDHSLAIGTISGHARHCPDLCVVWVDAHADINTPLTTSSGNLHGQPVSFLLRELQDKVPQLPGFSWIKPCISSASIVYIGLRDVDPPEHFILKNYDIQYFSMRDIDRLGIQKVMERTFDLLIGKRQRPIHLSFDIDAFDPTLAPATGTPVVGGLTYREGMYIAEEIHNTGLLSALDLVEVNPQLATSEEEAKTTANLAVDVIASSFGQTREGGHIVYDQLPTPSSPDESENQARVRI
The experiment is described as follows: in vitro enzyme assay to detect the production of urea directly proportional to the activity of Arginase II. Also: in the data most compounds retested in dose-response had high values. In kind it is functional. As to conditions: 33.3 µM.

Experiment [6] deals with T3, Proteasome subunit beta (Trypanosoma cruzi) (UniProt O96673).
T3 sequence (whole entry): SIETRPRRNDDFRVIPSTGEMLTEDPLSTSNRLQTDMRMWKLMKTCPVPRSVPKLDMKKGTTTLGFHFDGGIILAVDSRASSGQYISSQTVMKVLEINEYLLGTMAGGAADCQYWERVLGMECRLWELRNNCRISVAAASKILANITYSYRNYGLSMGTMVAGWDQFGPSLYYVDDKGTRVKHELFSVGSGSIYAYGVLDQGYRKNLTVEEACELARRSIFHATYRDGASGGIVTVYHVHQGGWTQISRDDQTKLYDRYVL
The experiment in a line: Trypanosoma cruzi proteasome chymotrypsin-like activity (TcProtChymo) assay. Also: in the data most compounds retested in dose-response had high values. The settings on record: 9.37 µM. It counts as functional.

For the next experiment, the species on record is Homo sapiens. The experiment is described as follows: To identify inhibition of the IFN signalling (Jak-Stat) pathway via expression of an eGFP reporter gene under the control of an IFN-stimulated response element (ISRE) containing MxA promoter. The settings on record: 30 µM. It counts as functional. (A reporter such as luciferase makes a cellular process visible.)

The target in experiment [7] is T4, Tyrosyl-tRNA synthetase, putative (Trypanosoma cruzi (strain CL Brener)) (UniProt Q4DSP6).
T4 sequence (whole entry): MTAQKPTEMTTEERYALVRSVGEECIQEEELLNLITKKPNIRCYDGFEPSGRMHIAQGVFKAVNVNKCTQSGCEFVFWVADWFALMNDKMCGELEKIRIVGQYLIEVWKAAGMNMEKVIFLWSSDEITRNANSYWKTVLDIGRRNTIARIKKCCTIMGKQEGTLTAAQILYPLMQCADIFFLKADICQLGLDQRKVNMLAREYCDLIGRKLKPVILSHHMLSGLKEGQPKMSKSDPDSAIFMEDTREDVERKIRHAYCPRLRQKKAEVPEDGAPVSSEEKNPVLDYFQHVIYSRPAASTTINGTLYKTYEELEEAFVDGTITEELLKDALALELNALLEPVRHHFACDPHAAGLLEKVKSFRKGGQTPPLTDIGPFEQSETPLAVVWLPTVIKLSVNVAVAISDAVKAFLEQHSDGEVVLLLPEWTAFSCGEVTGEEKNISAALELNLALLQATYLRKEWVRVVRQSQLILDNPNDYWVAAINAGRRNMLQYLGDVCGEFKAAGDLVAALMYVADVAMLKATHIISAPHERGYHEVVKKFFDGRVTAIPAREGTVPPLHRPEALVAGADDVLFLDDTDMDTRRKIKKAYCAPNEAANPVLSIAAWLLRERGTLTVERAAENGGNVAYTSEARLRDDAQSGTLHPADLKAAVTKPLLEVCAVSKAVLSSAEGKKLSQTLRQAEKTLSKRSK
The experiment is described as follows: Trypanosoma cruzi tyrosyl tRNA synthetase (TcYRS) _High Tyrosine SOP. Also: in the data most compounds retested in dose-response had high values. In kind it is functional. As to conditions: 30 µM.

Experiment [8] concerns the target T4, Tyrosyl-tRNA synthetase, putative (Trypanosoma cruzi (strain CL Brener)). The experiment is described as follows: Trypanosoma cruzi tyrosyl tRNA synthetase (TcYRS) SOP. It counts as functional. The settings on record: 30 µM.
The target of experiment [9] is Chromo domain-containing protein 1 (Saccharomyces cerevisiae (strain ATCC 204508 / S288c) (Baker's yeast)) (UniProt P32657). The experiment in a line: ScCHD-1 Enzyme Inhibition Assay. Also: in the data most compounds retested in dose-response had high values. The settings on record: 30 µM. In kind it is functional.
Sequence of Chromo domain-containing protein 1 (Saccharomyces cerevisiae (strain ATCC 204508 / S288c) (Baker's yeast)) (P32657 whole entry, the tested form may be a part): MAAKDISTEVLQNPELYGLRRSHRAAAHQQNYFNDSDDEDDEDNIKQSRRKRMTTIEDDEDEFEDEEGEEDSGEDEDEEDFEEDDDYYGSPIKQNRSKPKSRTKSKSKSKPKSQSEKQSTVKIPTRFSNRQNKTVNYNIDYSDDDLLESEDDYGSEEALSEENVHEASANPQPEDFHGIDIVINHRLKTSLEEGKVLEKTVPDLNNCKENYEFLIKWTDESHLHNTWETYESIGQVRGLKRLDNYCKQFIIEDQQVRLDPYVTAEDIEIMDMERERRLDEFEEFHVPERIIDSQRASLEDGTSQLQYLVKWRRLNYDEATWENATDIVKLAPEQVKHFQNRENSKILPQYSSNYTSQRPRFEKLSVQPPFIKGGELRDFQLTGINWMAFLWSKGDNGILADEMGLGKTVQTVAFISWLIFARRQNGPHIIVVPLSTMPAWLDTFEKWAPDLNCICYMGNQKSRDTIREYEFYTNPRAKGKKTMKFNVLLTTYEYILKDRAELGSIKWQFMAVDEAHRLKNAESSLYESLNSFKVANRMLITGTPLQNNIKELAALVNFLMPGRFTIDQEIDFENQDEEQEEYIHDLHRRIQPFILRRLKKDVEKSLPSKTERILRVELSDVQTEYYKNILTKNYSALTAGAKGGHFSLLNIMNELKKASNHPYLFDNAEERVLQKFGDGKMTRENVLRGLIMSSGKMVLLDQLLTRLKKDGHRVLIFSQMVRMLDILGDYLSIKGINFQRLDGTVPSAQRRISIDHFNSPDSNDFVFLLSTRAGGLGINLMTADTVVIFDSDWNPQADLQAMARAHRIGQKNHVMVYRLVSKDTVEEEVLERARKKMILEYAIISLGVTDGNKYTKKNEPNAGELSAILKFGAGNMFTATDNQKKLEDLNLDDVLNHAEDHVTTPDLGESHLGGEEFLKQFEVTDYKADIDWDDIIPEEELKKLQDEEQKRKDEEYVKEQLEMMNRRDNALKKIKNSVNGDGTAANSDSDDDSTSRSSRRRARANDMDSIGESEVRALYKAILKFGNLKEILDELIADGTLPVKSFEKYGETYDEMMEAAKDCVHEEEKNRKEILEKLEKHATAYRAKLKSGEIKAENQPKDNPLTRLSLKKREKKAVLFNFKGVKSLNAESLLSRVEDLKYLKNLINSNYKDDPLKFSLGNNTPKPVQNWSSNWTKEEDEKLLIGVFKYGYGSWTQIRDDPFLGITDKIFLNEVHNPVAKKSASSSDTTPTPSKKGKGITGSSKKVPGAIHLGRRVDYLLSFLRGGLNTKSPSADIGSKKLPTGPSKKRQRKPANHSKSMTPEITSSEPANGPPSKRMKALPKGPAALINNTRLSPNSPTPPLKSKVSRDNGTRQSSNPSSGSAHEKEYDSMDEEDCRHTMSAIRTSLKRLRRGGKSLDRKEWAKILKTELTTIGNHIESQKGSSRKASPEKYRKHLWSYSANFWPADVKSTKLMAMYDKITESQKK

Molecules are shown by their SMILES. For some of these results: Results with a measured potency or affinity are listed apart.

Sequence of Protein translocase subunit SecA (Escherichia coli (strain K12)) (P10408 whole entry): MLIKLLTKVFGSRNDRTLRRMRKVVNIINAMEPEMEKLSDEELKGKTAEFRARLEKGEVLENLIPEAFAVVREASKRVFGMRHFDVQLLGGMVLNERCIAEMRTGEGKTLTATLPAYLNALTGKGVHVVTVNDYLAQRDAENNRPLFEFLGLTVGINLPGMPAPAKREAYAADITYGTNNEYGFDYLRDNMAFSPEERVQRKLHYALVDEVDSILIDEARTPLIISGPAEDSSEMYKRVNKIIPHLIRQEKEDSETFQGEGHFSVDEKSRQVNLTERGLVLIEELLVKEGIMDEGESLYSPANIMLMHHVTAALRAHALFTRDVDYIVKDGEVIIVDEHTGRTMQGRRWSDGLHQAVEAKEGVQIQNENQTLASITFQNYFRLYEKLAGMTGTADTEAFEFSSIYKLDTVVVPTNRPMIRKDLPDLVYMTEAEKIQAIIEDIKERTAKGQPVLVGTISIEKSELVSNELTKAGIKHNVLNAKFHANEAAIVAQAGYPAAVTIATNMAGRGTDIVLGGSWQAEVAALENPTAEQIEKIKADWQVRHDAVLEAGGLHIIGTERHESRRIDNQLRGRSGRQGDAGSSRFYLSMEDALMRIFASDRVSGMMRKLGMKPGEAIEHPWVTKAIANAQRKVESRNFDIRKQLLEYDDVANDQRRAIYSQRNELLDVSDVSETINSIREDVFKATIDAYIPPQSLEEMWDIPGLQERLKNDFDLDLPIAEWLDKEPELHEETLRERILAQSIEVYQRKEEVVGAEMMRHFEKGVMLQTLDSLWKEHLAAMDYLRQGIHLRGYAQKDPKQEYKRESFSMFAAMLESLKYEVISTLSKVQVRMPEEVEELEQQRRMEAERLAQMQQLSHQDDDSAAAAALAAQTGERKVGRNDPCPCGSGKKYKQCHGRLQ

Consider `CSc1ncccc1C(=O)N1C[C@H]2CC[C@@H]1CN(c1cnccn1)C2`, for which the Percent Effect in experiment [1] is -6.82%; in experiment [2], 7.79%; in experiment [3] it was 4.77%; in experiment [4], 7.96%; in the experiment on Trypanosoma cruzi, -3.44%; in [5], -29%. Besides, the Percent Effect in experiment [6] was 10.5%; in the experiment listed under Homo sapiens, -1.66%; in [7] it was 5.38%; in experiment [8] it was 8.64%; in experiment [9] it was 0.924%.

With `Cc1ccccc1CNc1nc(O)cc(C2CC(=O)N(C)C2)n1` (stereo unspecified), the Percent Effect was 3.9% in experiment [1]; 6.76% in [2]; 3.36% in [3]; -2.99% in experiment [4]; -44.5% in the experiment with Trypanosoma cruzi; 4.87% in experiment [5]. For the same molecule, the Percent Effect in experiment [6] is 13.1%; in the experiment filed under Homo sapiens, 8.17%; in experiment [7], 2.15%; in [8], 9.09%; in experiment [9], -10.8%.

Turning to `CN(C)CC1CN(c2ncnc3[nH]ccc23)CCO1` (stereo unspecified), the Percent Effect is -5.15% in [1]; 16.5% in [2]; 22% in experiment [3]; 2.27% in [4]; 0.103% in the experiment on Trypanosoma cruzi; -1.94% in experiment [5]. Also, the Percent Effect in experiment [6] is 13.9%; in the experiment listed under Homo sapiens, 28.5%; in experiment [7], 7.29%; in [8], 15.2%; in experiment [9], -33%.

`Cc1nc2cc(O)nn2c(C)c1CCC(=O)N(C)Cc1cscn1`: the Percent Effect was -7.5% in experiment [1]; 18.4% in experiment [2]; -470% in experiment [3]; -2.99% in [4]; 8.08% with Trypanosoma cruzi; -4.73% in experiment [5]. The Percent Effect in experiment [6] was 6.42%; in the experiment filed under Homo sapiens it was 15.6%; in experiment [7] it was -6.38%; in experiment [8] it was 5.2%; in experiment [9], -11.6%.

`COc1nn(C)cc1C(=O)N1CCC(c2nnc(C3CC3)o2)CC1`: the Percent Effect in experiment [1] is -2.78%; in [2], 10.4%; in [3], 4.71%; in experiment [4] it was 4.31%; in the experiment on Trypanosoma cruzi, -0.888%; in experiment [5], 9.68%. Besides, the Percent Effect in experiment [6] is 11.5%; in the experiment listed under Homo sapiens it was 16.4%; in [7] it was 8.47%; in experiment [8], 11.5%; in [9], -10.2%.

As to `COC1CCN(C(=O)Cc2csc(-c3ncccn3)n2)CC1`, the Percent Effect in experiment [1] was -1.74%; in [2], 10.5%; in experiment [3], 1.3%; in experiment [4], 6.25%; with Trypanosoma cruzi it was 6.96%; in experiment [5], 3.83%. Besides, the Percent Effect is 9.19% in [6]; -15.6% in the experiment listed under Homo sapiens; 2.45% in experiment [7]; 17.1% in experiment [8]; -5.39% in [9].

Regarding `COc1ccc(OCc2nc(C(=O)N3CC(O)C3)co2)cc1`, the Percent Effect in [1] was -5.91%; in experiment [2], 5.41%; in experiment [3], 4.37%; in experiment [4] it was 4.07%; with Trypanosoma cruzi it was 1.74%; in experiment [5] it was 1.43%. Further, the Percent Effect in experiment [6] was 3.28%; in the experiment listed under Homo sapiens, 2.54%; in [7], 4.76%; in experiment [8] it was 2.44%; in [9] it was -0.668%.

`CCc1ncc(CNC2CC(=O)N(CCc3cccc(Cl)c3)C2)cn1` (stereo unspecified): the Percent Effect in experiment [1] was -5.45%; in experiment [2] it was 13.7%; in experiment [3] it was -3.73%; in experiment [4], 5.67%; in the experiment with Trypanosoma cruzi, 7.54%; in [5], -3.59%. Also, the Percent Effect in experiment [6] is 6.76%; in the experiment listed under Homo sapiens, 0.221%; in experiment [7], 6.25%; in experiment [8] it was 11.1%; in [9], -2.3%.

`CC(Cn1cncn1)NCc1nncn1C1CCCCC1` (stereo unspecified): the Percent Effect in experiment [1] is -0.337%; in experiment [2], 6.94%; in [3], -10.2%; in experiment [4], 13.3%; in the experiment on Trypanosoma cruzi, 0.0972%; in experiment [5], 12.4%. Besides, the Percent Effect in experiment [6] is 14.4%; in the experiment listed under Homo sapiens, -15.2%; in experiment [7] it was 8.42%; in experiment [8], 15.4%; in experiment [9], -5.04%.

For `CN(C)C(=O)NC1COC2(CCN(Cc3nccn3C)CC2)C1` (stereo unspecified), the Percent Effect was 0.893% in [1]; 5.2% in [2]; -3.63% in experiment [3]; 0.435% in experiment [4]; -7.2% with Trypanosoma cruzi; 5.81% in experiment [5]. Also, the Percent Effect in experiment [6] is 11.3%; in the experiment listed under Homo sapiens it was -0.051%; in experiment [7] it was 5.29%; in [8], 6.41%; in [9] it was 0.228%.

For `COc1c(C)cnc(CN2CCC(N(C)C(C)C(N)=O)CC2)c1C` (stereo unspecified), the Percent Effect was -2.36% in experiment [1]; 13% in experiment [2]; 3.82% in experiment [3]; -8.74% in [4]; -3.56% in the experiment with Trypanosoma cruzi; -0.712% in [5]. The Percent Effect in experiment [6] is 8.95%; in the experiment filed under Homo sapiens it was 42.8%; in experiment [7], 8.74%; in [8] it was 14.6%; in experiment [9] it was -7.36%.
